Assay [1] can be described thus: qHTS assay for small molecules that induce genotoxicity in human embryonic kidney cells expressing luciferase-tagged ATAD5 (AID 651632). Note: nearly all actives have a fitted effect of over 15% in size. An outline of the steps:
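Genotoxicity read-out via ATAD5-luciferase: HEK293T cells, 16 hr compound incubation at 37C, Amplite detection.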

A short description of assay [2]: qHTS assay for small molecule agonists of the p53 signaling pathway - cell viability (AID 651633; calls by dose curve; note: nearly all actives have a fitted effect of over 30% in size; note: potency is the fitted concentration of half-maximal effect). An outline of the steps:
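p53RE-bla cells were treated with compound for 16 hours at 37 C. Cytotoxicity was then measured as CellTiter-Glo luminescence after 30 min at room temperature.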

Assay [3] in a line: qHTS assay for small molecule disruptors of the mitochondrial membrane potential - cell viability (AID 720634; calls by dose curve; note: nearly all actives have a fitted effect of over 20% in size; note: potency is the fitted concentration of half-maximal effect). The method in brief: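 Human hepatoma HepG2 cells were treated for 1 hr with test chemicals, then given m-MPI dye and CellTiter-Glo. Cell viability reflects luminescence proportional to cellular ATP.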
Assay [4] can be described thus: qHTS assay for small molecule disruptors of the mitochondrial membrane potential (AID 720635). Note: potency is the fitted concentration of half-maximal effect. An outline of the steps:
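HepG2 cells exposed to compound 1 hr at 37C, then Mito-MPS dye 30 min. Ratio read of aggregate (540/590 nm) versus monomer (490/535 nm) fluorescence.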

A short description of assay [5]: qHTS assay to test for compound auto fluorescence at 590 nm (red) in HepG2 cells (AID 720674). The method in brief:
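Fluorescence at 590 nm emission following 540 nm excitation was recorded from HepG2 wells one hour after compound transfer, with DMSO-only wells as vehicle and Rose Bengal sodium equivalency as the scale.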

The nature of assay [6]: qHTS assay to test for compound auto fluorescence at 535 nm (green) in HepG2 cells (AID 720675).
A short description of assay [7]: qHTS assay to test for compound auto fluorescence at 460 nm (blue) in HEK293 cells (AID 720678). An outline of the steps: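 Measured: blue fluorescence (Ex 405/Em 460 nm) of compound-treated HEK293 cells, incubated overnight at 37C with 5% CO2 and scaled to triamterene equivalents.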
Assay [8] is described as follows: qHTS assay to test for compound auto fluorescence at 590 nm (red) in HEK293 cells (AID 720679). An outline of the steps: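 Using HEK293 cells at 2,000 per well, the screen added 23 nL of each compound after cell attachment and incubated overnight (37C, 5% CO2). The plate reader then captured red-label fluorescence, Ex/Em 540/590nm.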
Assay [9] in a line: qHTS assay to test for compound auto fluorescence at 535 nm (green) in HEK293 cells (AID 720680).
Assay [10] is described as follows: qHTS assay to test for compound auto fluorescence at 460 nm (blue) in HEK293 cell free culture (AID 720681). The method in brief:
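Compounds were added to cell-free DMEM with 10% FBS and fluorescence read directly. The blue channel used 405 nm excitation and 460 nm emission, with triamterene as the reference fluorophore.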

Assay [11] can be described thus: qHTS assay to test for compound auto fluorescence at 590 nm (red) in HEK293 cell free culture (AID 720683). An outline of the steps: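 Cell-free wells of DMEM with 10% FBS received compound, and intrinsic fluorescence was read at excitation/emission 540/590 nm. Values expressed as equivalence to Rose Bengal sodium.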
A short description of assay [12]: qHTS assay to test for compound auto fluorescence at 590 nm (red) in HepG2 cell free culture (AID 720684). An outline of the steps:
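Compound was pinned into wells holding MEM with 10% FBS and no cells, and red fluorescence was read at Ex/Em 540/590 nm. Signal is expressed as auto fluorescence equivalency relative to Rose Bengal sodium.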

The nature of assay [13]: qHTS assay to test for compound auto fluorescence at 460 nm (blue) in HepG2 cell free culture (AID 720685). The method in brief:
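Compound (23 nL) or DMSO pinned into cell-free MEM with 10% FBS; blue fluorescence read at 405/460 nm excitation/emission, expressed as auto-fluorescence equivalency to triamterene.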

A short description of assay [14]: qHTS assay to test for compound auto fluorescence at 535 nm (green) in HepG2 cell free culture (AID 720686).
Assay [15] can be described thus: qHTS assay to test for compound auto fluorescence at 460 nm (blue) in HepG2 cells (AID 720687). The method in brief: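 HepG2 cells in MEM with 10% FBS, attached overnight at 37 C, were exposed to compound or DMSO for 1 hr at 37 C, 5% CO2. Blue fluorescence was read at 405/460 nm, with triamterene as reference fluorophore.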
Assay [16] is described as follows: qHTS assay to test for compound auto fluorescence at 535 nm (green) in HEK293 cell free culture (AID 720682). An outline of the steps:
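Intrinsic compound fluorescence is measured in culture medium containing 10% FBS, with excitation at 485 nm and detection at 535 nm, referenced to fluorescein.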

Assay [17] concerns the target Glucocorticoid receptor (Homo sapiens) (UniProt P04150). Nature of the assay: qHTS assay to identify small molecule antagonists of the glucocorticoid receptor (GR) signaling pathway (AID 720692; active = well fitted inhibition curve with a large enough effect in the signal ratio in the repeat runs, not every such curve was filed as active; the % refers to the signal ratio; note: potency is the fitted concentration of half-maximal effect). An outline of the steps:
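Fluorescence from cleaved LiveBLAzer B/G FRET substrate reports GRE-driven beta-lactamase in HeLa cells; compounds are tested against 5 nM dexamethasone (final) over 18 h at 37 C, substrate incubation 2 h at room temperature.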

Assay [18] has the same target. Description: qHTS assay to identify small molecule agonists of the glucocorticoid receptor (GR) signaling pathway (AID 720691; active = well fitted activation curve with a large enough effect in the signal ratio in the repeat runs, not every such curve was filed as active; the % refers to the signal ratio). The method in brief: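 Beta-lactamase reporter activity, read as fluorescence intensity, was measured in GR-bla HeLa cells exposed to compounds for 18 h at 37 C and then loaded with LiveBLAzer B/G FRET substrate for 2 h at room temperature.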

Assay [19] is described as follows: qHTS assay for small molecules that induce genotoxicity in human embryonic kidney cells expressing luciferase-tagged ATAD5 - cell viability (AID 651634; calls by dose curve; note: nearly all actives have a fitted effect of over 25% in size). The method in brief:
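Live-cell protease activity (CellTiter-Fluor, fluorescence) indicates viability. HEK293T cells with luciferase-tagged ATAD5; 15.5 hr compound treatment at 37C.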

Records with an inconclusive call do not appear. Active and inactive are the calls of the source. Unless noted, calls come from the whole dose curve; as a rule, active = well fitted curve in the direction sought with a large enough effect in the repeat runs; inconclusive = weak or mixed curves; inactive = no such curve, though single readings can be large; an effect the other way counts as inactive or inconclusive.

Chain of Glucocorticoid receptor (Homo sapiens) (P04150 whole entry, looked up): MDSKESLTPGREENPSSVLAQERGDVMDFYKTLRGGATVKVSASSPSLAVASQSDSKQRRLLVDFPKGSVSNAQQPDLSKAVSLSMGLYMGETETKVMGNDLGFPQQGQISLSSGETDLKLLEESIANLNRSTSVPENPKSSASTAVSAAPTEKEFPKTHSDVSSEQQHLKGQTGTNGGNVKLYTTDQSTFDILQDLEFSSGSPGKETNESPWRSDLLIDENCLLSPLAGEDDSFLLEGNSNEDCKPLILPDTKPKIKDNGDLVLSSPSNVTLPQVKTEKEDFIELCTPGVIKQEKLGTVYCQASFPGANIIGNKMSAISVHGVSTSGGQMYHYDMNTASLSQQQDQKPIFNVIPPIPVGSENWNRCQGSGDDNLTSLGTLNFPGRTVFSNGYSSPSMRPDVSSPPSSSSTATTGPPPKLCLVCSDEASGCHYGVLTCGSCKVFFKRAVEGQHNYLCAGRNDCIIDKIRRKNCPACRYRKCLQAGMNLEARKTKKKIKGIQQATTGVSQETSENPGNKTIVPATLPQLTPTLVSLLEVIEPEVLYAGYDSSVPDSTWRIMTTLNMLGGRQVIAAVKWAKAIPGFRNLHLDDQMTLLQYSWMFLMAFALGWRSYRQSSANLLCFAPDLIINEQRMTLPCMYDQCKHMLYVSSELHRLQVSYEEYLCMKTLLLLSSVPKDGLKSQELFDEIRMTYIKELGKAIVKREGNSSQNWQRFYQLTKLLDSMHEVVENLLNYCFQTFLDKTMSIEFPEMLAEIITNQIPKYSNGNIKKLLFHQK

Regarding `Oc1c(Cl)c(Cl)cc(Cl)c1Cl`, the Potency result in assay [1], in assay [2], in assay [3], in [7], in [10] and in [13] was “inactive” each time. In addition, in assay [15], the Potency entry was “inactive”. The Potency in assay [4] was 5.3 µM (active). Besides, the compound was called inactive in assay [5], in assay [6], in assay [8], in assay [9], in assay [11] and in assay [12]. The compound was called inactive in assay [14].

Turning to `S=C=Nc1cccc2ccccc12`, the Potency entry in assay [1], in assay [7], in assay [10], in [13] and in assay [15] was “inactive” throughout. Besides, the Potency in assay [2] is 48.1 µM (active); in assay [3], 48.1 µM (active); in [4], 17.1 µM (active); in assay [17], 17.2 µM (active). The result in [5], in assay [6], in assay [8], in [9], in [16] and in assay [11] was inactive. In addition, the compound was classed as inactive in [12] and in assay [14].

`OC(c1ccc(Cl)cc1)(c1ccc(Cl)cc1)C(Cl)(Cl)Cl`: the Potency result in [1], in assay [7], in [10] and in assay [15] was “inactive” in each case. Further, the Potency was 61.1 µM (active) in assay [2] and 6.11 µM (active) in assay [4]. Further, the outcome in assay [5], in assay [6], in assay [8], in assay [9], in assay [16] and in assay [11] was inactive. Also, the call in [12] and in [14] was inactive.

As to `N#CCCSCCC#N`, the Potency entry in assay [1], in [2], in [3], in assay [4], in assay [7] and in assay [13] was “inactive” throughout. Further, the Potency result in [15], in assay [18] and in [17] was “inactive” in each case. Further, the compound was classed as inactive in assay [5], in [6], in assay [8], in [9], in assay [16] and in assay [11]. Moreover, the compound was classed as inactive in [12] and in assay [14].

For the compound `O=[N+]([O-])c1c2ccccc2cc2ccccc12`, the Potency entry in assay [1], in assay [2], in assay [19], in assay [7], in assay [10] and in assay [13] was “inactive” each time. The Potency result in assay [15] and in assay [18] was “inactive” in each case. Moreover, the Potency in assay [4] is 8.53 µM (active). Further, the call in assay [5], in assay [6], in [8], in [9], in assay [16] and in assay [11] was inactive. Further, the result in assay [12] and in [14] was inactive.

Consider `CCOCn1c(-c2ccc(Cl)cc2)c(C#N)c(Br)c1C(F)(F)F`, for which the Potency entry in [1], in assay [10], in assay [13], in [15] and in assay [18] was “inactive” in each case. The Potency in assay [2] is 30.6 µM (active); in [4], 0.0486 µM (active). The compound was classed as inactive in [5], in assay [6], in [8], in assay [9], in assay [11] and in [12]. The compound was classed as inactive in assay [14].

As for `Nc1ccc(Sc2ccc(N)cc2)cc1`, the Potency result in [1], in [2], in assay [19], in [3], in [10] and in [13] was “inactive” in each case. Moreover, the Potency entry in assay [15] and in assay [18] was “inactive” throughout. The outcome in [5], in [6], in [8], in [9], in assay [16] and in [11] was inactive. In addition, the outcome in assay [12] and in assay [14] was inactive.

The values are drawn from PubChem BioAssay (Tox21).
